# Compounds without any hit were thinned out: in the full panel of roughly 83,000, 20% have a hit.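 Assay: single dose, 48 h. Readout: percent growth (0 = no net growth; negative = cell death). Active: <10.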 Active and inactive are the calls of the source.
# Test system: MDA-MB-468 breast
# Experiment: NCI-60 one-dose screen, 48 h (100 = growth as untreated, 0 = no growth, -100 = all killed)
# Settings: 10 µM unless noted
row,SMILES,growth
1,COc1ccc([C@@H]2[C@@H](Oc3ccccc3)C(=O)N2c2cc(OC)c(OC)c(OC)c2)cc1F,4.05% (active)
2,C=C(C)[C@@H]1CC[C@]2(C(N)=O)CC[C@]3(C)[C@H](CC[C@@H]4[C@@]5(C)C/C(=C/c6cccnc6)[C@H](O)C(C)(C)[C@@H]5CC[C@]43C)[C@@H]12,23.6% [100 µM] (inactive)
3,CCCCN(CCCC)CCc1c(C)cc(C)c(CCN(CCCC)CCCC)c1O,0.281% (active)
4,COC(=O)c1cc2oc(/C=N/NC(=O)c3cc4oc(-c5cccc(C(F)(F)F)c5)cc4[nH]3)cc2n1Cc1ccccc1,106% (inactive)
5,CC(C(=O)O)N1C(N)=NNC1c1ccccc1O (centres undefined),104% (inactive)
6,COc1ccc(C2CC(c3ccc(Nc4ccnc5cc(Cl)ccc45)cc3)=NN2c2ccccc2)cc1 (centres undefined),101% (inactive)
7,CCOC(OCC)c1cnc2nc(NC(C)=O)[nH]c(=O)c2n1,109% (inactive)
8,CC/C(=C(\c1ccc(O)cc1)c1ccc(OCCN(C)CCN(C)C(=O)CCC(=O)c2c(C)[nH]c(/C=C3\N=C(c4ccc[nH]4)C=C3OC)c2C)cc1)c1ccccc1,65.9% (inactive)
9,CCCCN1CCCCn2c1nc1c2c(=O)n(C)c(=O)n1C,102% (inactive)
10,O=C(CN1C=NC2C(N3CCOCC3)=NC=NC21)c1ccc(Br)cc1 (centres undefined),99% (inactive)
11,CCN(CCNc1cc(OC)cc2cccnc12)CCc1ccccc1,-25.4% (active)
12,Cc1ccc(-c2nc3ccccc3c(=O)n2/N=C/c2cccc3ccccc23)cc1,80.9% (inactive)
13,COc1ccc(Cn2cc(COc3ccc4c5ccnc(C)c5n(CCCc5ccccc5)c4c3)nn2)cc1,62.5% (inactive)
14,Cc1cc(C)c([I+]c2c(C)cc(C)cc2C)c(C)c1,-41.9% (active)

# Source: PubChem BioAssay (NCI)
